Bioassay records (PubChem)
KCNQ2 enhance: potentiators of rat KCNQ2 potassium channel. O88943. CHO-K1 KCNQ2, FluxOR thallium flux fluorescence; stronger effect = higher value. B-score at 10 µM. 310,000 tested, 0.54% active. AID 2239;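 active = fluorescence ratio B-score at least 3 SD of library B-scores, with initial fluorescence B-score within 3 of them, cut at about 5.3 in these data; same plate scores as AID 2156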;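 also: B-score of peak minus minimum over baseline fluorescence ratio after K+ and Tl+ stimulus; positive B-score means potentiation of KCNQ2 with more thallium influx and brighter signal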
KCNQ2 inh: blocks the rat KCNQ2 potassium channel. 310,000 tested, 1.1% active. B-score at 10 µM. CHO-K1 KCNQ2, FluxOR thallium flux, 20 min; stronger effect = lower value. O88943. AID 2156;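 active = fluorescence ratio B-score at most minus 3 library SDs, with starting brightness B-score within 2 library SDs, cut at about -5.5 in these data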
Kir21 conf inh: confirmation of mouse Kir2.1 potassium channel inhibitors; shares compounds with KCNQ2 enhance; Kir2.1-expressing cells, FluxOR thallium flux fluorescence; stronger effect = lower value; Tl flux remaining, % of negative control (stronger effect = lower value), % at 10 µM; 2,300 tested, 41% active;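 active = Primary-screen hit whose thallium flux fell at least 3 control SD below untreated wells in both duplicates, with normal baseline fluorescence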;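 also: 0% = blank wells without stimulus and 100% = stimulated no-compound controls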
Target sequence (P35561 whole entry, looked up): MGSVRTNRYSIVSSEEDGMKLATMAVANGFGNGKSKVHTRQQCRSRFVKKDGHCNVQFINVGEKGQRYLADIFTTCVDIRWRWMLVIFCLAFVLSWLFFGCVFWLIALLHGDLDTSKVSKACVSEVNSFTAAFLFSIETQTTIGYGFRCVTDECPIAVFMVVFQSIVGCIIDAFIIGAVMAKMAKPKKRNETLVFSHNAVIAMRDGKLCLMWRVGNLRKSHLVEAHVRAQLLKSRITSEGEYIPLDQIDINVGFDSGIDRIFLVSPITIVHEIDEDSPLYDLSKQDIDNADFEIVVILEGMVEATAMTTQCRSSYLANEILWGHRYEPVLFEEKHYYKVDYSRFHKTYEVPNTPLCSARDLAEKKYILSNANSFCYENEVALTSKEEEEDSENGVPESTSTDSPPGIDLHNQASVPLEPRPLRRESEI
HEK293 Tl flux: counter-screen for Kir2.1 inhibitors: effect in parental HEK293 cells; shares compounds with KCNQ2 enhance; FluxOR thallium flux fluorescence; 0% = unstimulated blank wells; FluxOR signal as % of negative control (100 = no effect), % at 10 µM; 2,300 tested, 19% active;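 active = dye signal at least 3 control SD above or below untreated wells in both duplicates, raw fluorescence within 3, either direction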;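 also: percent is based on the flux ratio of peak minus minimum fluorescence over baseline F0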
CHO-K1 Tl ctr: alters thallium flux in parental CHO-K1 cells, KCNQ2 counter-screen | shares compounds with KCNQ2 enhance | activity increase over 3SD of controls, % at 10 µM | FluxOR thallium flux fluorescence; zero = vehicle mean+3SD, 100% = vehicle-minus-blank window | 1,200 tested, 43% active;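 active = signal rise of at least 3 SD above the untreated control mean, in both duplicate wells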;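 also: counter screen of KCNQ2 potentiator hits so any rise reflects channel-independent effects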
KCNQ1 pot spec: tests whether KCNQ2 potentiators also act on human KCNQ1. 1,200 tested, 28% active. shares compounds with KCNQ2 enhance. AID 2283. activation over 3SD threshold, % at 10 µM. CHO KCNQ1 stable, FluxOR thallium flux fluorescence; beyond 3SD, as % of vehicle-control signal;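 active = fluorescence ratio rise of at least 3 SD of vehicle wells above their mean, in both replicate wells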;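 also: 0% = vehicle mean plus 3 SD and 100% = vehicle minus unstimulated blank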
KCNQ2 pot confirm: confirmation of rat KCNQ2 potassium channel potentiators; shares compounds with KCNQ2 enhance; CHO-KCNQ2 cells, FluxOR thallium flux fluorescence; potentiation, less the hit threshold, % at 10 µM; 1,200 tested, 68% active;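 active = fluorescence ratio rising 3 SD or more over the vehicle control mean in both replicates, plus primary screen hit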;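 also: peak minus minimum thallium fluorescence divided by baseline after K/Tl stimulus; 0% = vehicle mean plus 3 SD and 100% = vehicle minus unstimulated blank difference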
Kir2-1 sel: tests whether KCNQ2 potentiators also affect mouse Kir2.1 | shares compounds with KCNQ2 enhance | activity over 3SD threshold, % at 10 µM | 1,200 tested, 2% active | HEK293 Kir2.1, FluxOR thallium flux fluorescence;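 active = fluorescence ratio rise of at least 3 SD above the vehicle-control mean, seen in both replicates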;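 also: 0% = vehicle mean plus 3 SD and 100% = vehicle minus no-stimulus blank window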
KCNQ2 W236L MoA: rat KCNQ2 W236L mutant potentiation by KCNQ2 potentiators; shares compounds with KCNQ2 enhance; CHO KCNQ2-W236L, automated patch clamp current; current increase over 3SD of negative controls (%), stronger effect = higher value, % at 25 µM; 940 tested, 10% active;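 active = current increase at least 3 SD of the untreated controls above them in both duplicate recordings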
An asterisk follows results filed as active; i = inactive; nt = no result given. Most compounds without a hit are left out; they make up all but 1.6% or so of the library.

SMILES	KCNQ2 enhance	KCNQ2 inh	Kir21 conf inh	HEK293 Tl flux	others
CCn1nc(C(=O)OCc2c(C)noc2C)c2ccccc2c1=O	8.4*	i	i	i	CHO-K1 Tl ctr=77*;KCNQ1 pot spec=-23;KCNQ2 pot confirm=-18;Kir2-1 sel=-42
NC(=O)c1ccc(CSc2nc3ccccc3s2)cc1	0.88	i	nt	nt
Cc1ccc(S(=O)(=O)CCC(=O)Nc2ccccc2C)cc1	0.2	i	nt	nt
CCCOc1ccc(/C(O)=C2\C(=O)C(=O)N(c3ccccn3)C2c2ccccc2F)cc1C (centres undefined)	0.94	i	nt	nt
CCn1c(C(=O)OC)cc2c1ccn2-c1ccc(F)cc1	nt	i	nt	nt
O=C(NCc1cn2ccsc2n1)c1cccc(C(F)(F)F)c1	nt	i	nt	nt
Cc1cc2cc(C#N)c(N3CCN(S(C)(=O)=O)CC3)nc2cc1C	1.4	i	nt	nt
Cc1[nH]c(-c2ccccn2)nc(=S)c1Cl	11*	i	i	298%*	CHO-K1 Tl ctr=-9;KCNQ1 pot spec=-7;KCNQ2 pot confirm=42*;Kir2-1 sel=-18;KCNQ2 W236L MoA=i
CC(C)(C)c1ccc(OCC(=O)Nc2ccncc2)c(Br)c1	5.6*	i	i	i	CHO-K1 Tl ctr=-20;KCNQ1 pot spec=-11;KCNQ2 pot confirm=-2;Kir2-1 sel=-28;KCNQ2 W236L MoA=i
Cc1ccc(C(C)NC(=S)NC2CCCCC2)cc1C (centres undefined)	25*	i	i	i	CHO-K1 Tl ctr=-30;KCNQ1 pot spec=8.7*;KCNQ2 pot confirm=103*;Kir2-1 sel=-51;KCNQ2 W236L MoA=i
CC(NCc1ccc(OCc2ccc(Cl)cc2)cc1)C(O)c1ccccc1 (centres undefined)	nt	i	nt	nt
Cc1cc(Br)c(NC(=O)COC(=O)C2CC2C)c(Br)c1 (centres undefined)	3.5	i	nt	nt
Cc1cc(C)c(NC(=O)C2CSCCS2)c(C)c1 (centres undefined)	6.5*	i	i	i	CHO-K1 Tl ctr=23*;KCNQ1 pot spec=15*;KCNQ2 pot confirm=-3;Kir2-1 sel=-32;KCNQ2 W236L MoA=i
c1cc2c3c(cccc3c1)C(N1CCOCC1)=N2	nt	i	nt	nt
Cc1cc(NC(=O)CSc2nc(CC(C)(C)C)nc3c2c(=O)n(C)c(=O)n3C)no1	nt	i	i	i
Cc1ccc(C(=O)Sc2cccccc2=O)cc1	11*	i	nt	nt	CHO-K1 Tl ctr=-12;KCNQ1 pot spec=-21;KCNQ2 pot confirm=85*;Kir2-1 sel=-46;KCNQ2 W236L MoA=i
CC1CC1C(=O)NCCc1ccc(Cl)cc1 (centres undefined)	0.51	i	nt	nt
COc1ccc(CNC(=O)c2csnn2)cc1	nt	i	nt	nt
CC(NS(=O)(=O)c1ccc2c(c1)OCCO2)c1ccccc1 (centres undefined)	0.93	i	nt	nt
CCOC(=O)Cn1c(=N)n(CCOc2ccc3ccccc3c2)c2ccccc21	nt	i	28%*	i
COc1ccccc1Nc1nc2ccc(C)cc2n2cnnc12	0.23	i	nt	nt
COc1cccc(OC)c1C(=O)Nc1ccccc1NC(=O)c1c(OC)cccc1OC	0.06	i	nt	nt
CCN1CCN(C(=O)/C=C/c2ccc(C)o2)CC1	nt	i	nt	nt
Cc1cc(S(=O)(=O)N2CCN(c3ccccc3F)CC2)ccc1-n1cnnn1	0.31	i	nt	nt
O=C(COC(=O)C12CC3CC(CC(C3)C1)C2)Nc1nc2c(F)c(F)c(F)cc2s1	0.69	i	nt	nt
SMILES	KCNQ2 enhance	KCNQ2 inh	Kir21 conf inh	HEK293 Tl flux	others
COc1cccc2sc(Nc3nc(-c4ccccn4)cs3)nc12	21*	i	i	i	CHO-K1 Tl ctr=-10;KCNQ1 pot spec=-13;KCNQ2 pot confirm=-89;Kir2-1 sel=-45;KCNQ2 W236L MoA=i
COc1ccc(Cc2nc3ccc(C(=O)NCCc4cccc(C)n4)cc3o2)cc1	nt	i	nt	nt
C[C@@H](CN1C2=NC[C@H](Cc3ccc(O)cc3)N2C[C@H]1Cc1ccc(O)cc1)NC(=O)CCC1CCCCC1	nt	i	nt	nt
CN(c1ccc(O)cc1)S(=O)(=O)c1ccc2ccccc2c1	0.65	i	50%*	i
O=C(Nc1ccc(Br)cc1)Nn1cnnc1	nt	i	nt	nt
CN(C)CCOC(=O)CCCCCCCCC(=O)OCCN(C)C	nt	i	nt	nt
CCc1ccc(NC(=O)CSCCO)cc1	0.6	i	nt	nt
CCN(CC)C(=O)Oc1ccc2oc(=O)cc(-c3cc4cccc(OC)c4o3)c2c1	nt	i	nt	nt
CCOC(=O)c1c(NS(=O)(=O)c2ccc(Br)cc2)sc2c1CCC2	18*	i	i	255%*	CHO-K1 Tl ctr=41*;KCNQ1 pot spec=87*;KCNQ2 pot confirm=59*;Kir2-1 sel=-26;KCNQ2 W236L MoA=i
S=c1nc(Cc2ccccc2)[nH]c2ccccc12	11*	i	i	323%*	CHO-K1 Tl ctr=45*;KCNQ1 pot spec=-13;KCNQ2 pot confirm=40*;Kir2-1 sel=-30;KCNQ2 W236L MoA=i
O=C(O)c1cnc(-c2ccccc2)nc1Oc1ccccc1	nt	i	nt	nt
O=C(Cn1cccc1C(=O)c1ccccc1)NCCCc1ccccc1	0.8	i	nt	nt
CCN1CCN(S(=O)(=O)c2c(C)[nH]c(C)c2C(=O)N2CCCCC2)CC1	2.7	i	nt	nt
O=[N+]([O-])c1cc([N+](=O)[O-])c2cccnc2c1Oc1ccccc1O	nt	i	62%*	65%*
COc1cccc(S(=O)(=O)NCc2ccc(C(=O)N3CCN(C)CC3)cc2)c1	0.95	i	nt	nt
COc1ccc(C(=O)NNC2=C(C(=O)C(F)(F)F)CCC2)cc1	5.5*	i	i	i	CHO-K1 Tl ctr=14*;KCNQ1 pot spec=32*;KCNQ2 pot confirm=6.0*;Kir2-1 sel=-37;KCNQ2 W236L MoA=i
COC(=O)c1cc(=O)n(CCc2ccc(OC)c(OC)c2)c(=Nc2ccc(F)c(Cl)c2)s1	nt	i	nt	nt
CCN(CC(=O)Nc1cc(Cl)ccc1C)C(=O)c1cc([N+](=O)[O-])ccc1N1CCOCC1	1.1	i	nt	nt
Cc1ccc(C)c(S(=O)(=O)Nc2ccc(O)cc2)c1	3.1	i	nt	nt
Cc1ccccc1C(=O)c1cccn1CC(=O)NCc1ccccc1	nt	i	nt	nt
COc1cc(SC)ccc1C(=O)NNC(=O)c1cc(C)oc1C	0.67	i	nt	nt
Nc1nonc1-n1nnc(C(=O)N/N=C/c2ccccc2Cl)c1CN1CCOCC1	0.08	i	nt	nt
Clc1ccc(CSc2snnc2-c2ccccc2)cc1	nt	i	nt	nt
CCN(CC)C(=S)NC(=O)c1ccc(Cl)cc1Cl	4.2	i	nt	nt
